Assay results reported in PubChem BioAssay (NCI).
This is part of a sample that, as a whole, favours compounds with a hit. Of some 83,000 tested, about 20% had one in any assay.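 Results are percent growth after 48 hours of single-concentration exposure. 100 means growth as in untreated cells, lower positive values show inhibition; negative values down to -100 show cell death.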 Calls of active or inactive are those of the source. How the source made its calls: active means growth percent below 10; inactive means the rest.

What was measured:
Experiment in all cases: NCI-60 one-dose screen, 48 h (100 = growth as untreated, 0 = no growth, -100 = all killed)
Conditions in all cases: 10 µM unless noted
T-47D breast = test system: T-47D breast
BT-549 breast = test system: BT-549 breast
MDA-MB-435 melanoma = test system: MDA-MB-435 melanoma
SW-620 colon = test system: SW-620 colon
MCF7 breast = test system: MCF7 breast
HCT-116 colon = test system: HCT-116 colon
HCC-2998 colon = test system: HCC-2998 colon
KM12 colon = test system: KM12 colon

Measured: growth

CC1=NN(c2nc(SCC(=O)Nc3nc4ccc(C)cc4s3)nc(-c3ccccc3)c2C#N)C(=O)C1
inactive: T-47D breast 91.3% | BT-549 breast 95.5% | MDA-MB-435 melanoma 103% | SW-620 colon 102% | MCF7 breast 96.8% | HCT-116 colon 101% | HCC-2998 colon 104% | KM12 colon 101%

CCN(CC)C(=S)SC(SC(=S)N(CC)CC)C(=O)c1nnn(-c2ccc([N+](=O)[O-])cc2)c1C
inactive: T-47D breast 76.4% | BT-549 breast 109% | MDA-MB-435 melanoma 101% | SW-620 colon 95.5% | MCF7 breast 59.3% | HCT-116 colon 95.7% | HCC-2998 colon 104% | KM12 colon 98%

Fc1ccc(Nc2nc3nonc3nc2Nc2ccc(I)cc2)cc1
inactive: SW-620 colon 11.2%
active: T-47D breast -26.7% | BT-549 breast -6.04% | MDA-MB-435 melanoma 4.78% | MCF7 breast 1.98% | HCT-116 colon 3.42% | HCC-2998 colon 9.77% | KM12 colon 2.12%

CN(C)c1ccc(Nc2cc(-c3cccc(OC(F)(F)F)c3)nc3ccc(N4CCCC4)cc23)cc1
inactive: T-47D breast 70.5% | HCC-2998 colon 91.1%
active: BT-549 breast -49.6% | MDA-MB-435 melanoma -73.6% | SW-620 colon -48.1% | MCF7 breast -14.7% | HCT-116 colon -31.2% | KM12 colon -45.5%

C=C(C)[C@@H]1CC[C@]2(C(=O)NCCNCCN)CC[C@]3(C)[C@H](CC[C@@H]4[C@@]5(C)C/C(=C/c6ccncc6)C(=O)C(C)(C)[C@@H]5CC[C@]43C)[C@@H]12
inactive: T-47D breast 80.8% | BT-549 breast 95.2% | MDA-MB-435 melanoma 92.7% | SW-620 colon 92.7% | MCF7 breast 97.6% | HCT-116 colon 83.7% | HCC-2998 colon 91.6% | KM12 colon 96.9%

CCOC(=O)c1cc2c(=O)oc3ccccc3c2oc1=O
inactive: T-47D breast 107% | BT-549 breast 99.4% | MDA-MB-435 melanoma 111% | SW-620 colon 105% | MCF7 breast 99.8% | HCT-116 colon 109% | HCC-2998 colon 102% | KM12 colon 110%

C=CCn1cc(-c2nc3ccccc3s2)c2cc(-c3ccc4c5c(cccc35)C(=O)N(N)C4=O)ccc21
inactive: T-47D breast 78.2% | BT-549 breast 94.4% | MDA-MB-435 melanoma 103% | SW-620 colon 98.5% | MCF7 breast 75.2% | HCT-116 colon 96.6% | HCC-2998 colon 102% | KM12 colon 100%

CCN1C(=O)N(CC)C2C1NN=c1s/c(=C\c3ccc(Cl)cc3Cl)c(=O)n12 (stereo not given)
inactive: T-47D breast 58.8% | BT-549 breast 15.9% | SW-620 colon 20.5% | MCF7 breast 14%
active: MDA-MB-435 melanoma -24.8% | HCT-116 colon 9.71% | HCC-2998 colon 7.2% | KM12 colon 7.47%

COc1ccc(-c2nnc3n(C)c(=O)c4ccccc4n23)cc1N
inactive: T-47D breast 24.2% | BT-549 breast 31.2% | SW-620 colon 20.3% | MCF7 breast 18.6% | HCT-116 colon 20.2% | HCC-2998 colon 49.7% | KM12 colon 28.3%
active: MDA-MB-435 melanoma -19.6%

N#CCSc1nnc2n(Cc3ccccc3)c(=O)c3c4c(sc3n12)CCCC4
inactive: T-47D breast 111% | BT-549 breast 98.7% | MDA-MB-435 melanoma 107% | SW-620 colon 109% | MCF7 breast 98.9% | HCT-116 colon 92.7% | HCC-2998 colon 105% | KM12 colon 101%

COCCn1c(-c2csc(-c3cn(C)c4ccc(OC)cc34)n2)cc2cccnc21
inactive: BT-549 breast 43.6% | MDA-MB-435 melanoma 74.5% | SW-620 colon 15.1% | MCF7 breast 47.5% | HCT-116 colon 57.2% | KM12 colon 21.5%
active: T-47D breast 8.7% | HCC-2998 colon -3.8%

COc1ccc(-c2nc3c(c(-c4ccccc4)nn3-c3ccccc3)c(-c3ccc(N4CCN(C)CC4)cc3)c2C#N)cc1
inactive: T-47D breast 96.2% | BT-549 breast 90.6% | MDA-MB-435 melanoma 93.9% | SW-620 colon 85.6% | MCF7 breast 81% | HCT-116 colon 81.4% | HCC-2998 colon 106% | KM12 colon 95.6%

CCCCC(=O)c1ccco1
inactive: T-47D breast 79.4% | BT-549 breast 102% | MDA-MB-435 melanoma 98.8% | SW-620 colon 97% | MCF7 breast 90.9% | HCT-116 colon 91.6% | HCC-2998 colon 94.3% | KM12 colon 106%

Cc1ccccc1/C=C1\CN(C(=O)OC(C)(C)C)C/C(=C\c2ccccc2C)C1=O
inactive: T-47D breast 51.8% | BT-549 breast 70.3% | MDA-MB-435 melanoma 12% | MCF7 breast 19.2%
active: SW-620 colon 5.37% | HCT-116 colon -53.9% | HCC-2998 colon 3.27% | KM12 colon -32.8%

Cc1ccc2c3c(c(=O)[nH]c2c1)C1(C(C#N)=C(N)O3)c2cc(Br)ccc2-c2ccc(Br)cc21
active: T-47D breast -29.6% | SW-620 colon -36.5% | MCF7 breast -42.6% | HCC-2998 colon -4.73% | KM12 colon 6.52%
inactive: BT-549 breast 61.8% | MDA-MB-435 melanoma 42.8% | HCT-116 colon 10%
